Results reported in PubChem BioAssay (NCI).
Compounds without any hit were thinned out: in the full panel of roughly 83,000, 20% have a hit.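 For each line, cells grew in 96-well plates with the test compound present at a single concentration for 48 hours.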 Unmarked numbers belong to inactive results. The source made the active and inactive calls. The calls were made as follows: active = growth percent below 10; inactive = the rest.

The compounds below were run on HL-60(TB) leukemia (assay: NCI-60 one-dose screen, 48 h (100 = growth as untreated, 0 = no growth, -100 = all killed)). Conditions: 10 µM unless noted.
In the case of `CC(C)CN1CC(C(=O)Nc2ccc3c(c2)-c2ccccc2C3)CC1=O` (stereo not given), the growth is reported as 91.7% [50 µM]. Compound `CCN(CC)CCNc1ccc(C)c2sc3cc(C)ccc3c(=O)c12` has a growth of 64.1%. `COC(=O)c1cc2c(n1Cc1ccccc1)-c1oncc1CCC2` gave a growth of 28.9%. With `COc1cc(-c2nc(SCCC(C)C)nc(Nc3ccc(S(N)(=O)=O)cc3)c2C#N)cc(OC)c1OC` the growth was -18.9% (active). `NC(=O)CSc1nc(-c2ccc(F)cc2)cc(-c2ccco2)n1` gave a growth of 108%. With `CCN(c1ccc(C(=O)N2CCN(c3ccccc3)CC2)cc1)S(C)(=O)=O` the growth was 99.4%. In the case of `Cc1ccc(Nc2nc(-c3cc(O)c(C)c(C)c3O)cs2)cc1`, the growth is reported as 9.51% (active). `CN(C)CCS(=O)(=O)Nc1cc(-c2ccc3ncnc(Nc4ccc(F)c(Cl)c4)c3c2)cnc1Cl` was tested, and the growth was -15% (active). With `COc1ccc(C(=O)/C=C/c2cc3c(c(OC)c2)OCC(=O)N3)cc1` the growth was 6.81% (active). `O=C(Cn1nnc2ccccc21)Nc1ccc(-c2nc3ccccc3s2)cc1` was tested, and the growth was 90.8%. With `COc1ccc(Cl)cc1Nc1nc(C(F)(F)F)ccc1C(=O)N/N=C/c1c(Cl)cccc1Cl` the growth was 48.4%. `Clc1ccc(-c2noc(/C=C\c3ccccc3)n2)cc1` showed a growth of 94%. In the case of `CCCCN(CCCC)c1ccc(C(=NC(C)CCCN(CC)CC)c2ccc(N(C)C)cc2)cc1` (stereo not given), the growth is reported as -32.1% (active). For `Cc1cnc(C(=O)NNc2nc3sc4c(c3c(=O)[nH]2)C(C)CCC4)cn1` (stereo not given), the growth was -30.7% (active). Work on `CCOC(=O)NNC(=S)Nc1ccccc1` yielded a growth of 106%. `CCCCO[C@@H]1C=C2[C@H]3CC(C)(C)C(=O)C[C@]3(C(=O)O[C@@H]3O[C@H](CO[C@@H]4O[C@H](CO)[C@@H](OC5OC(C)C(O)C(O)C5O)[C@H](O)[C@H]4O)[C@@H](O)[C@H](O)[C@H]3O)CC[C@@]2(C)[C@]2(C)CC[C@H]3C(C)(C)C(=O)CC[C@]3(C)[C@@H]12` (stereo not given in full) was tested, and the growth was 49.2%. `OCc1cc(CN2CCCCC2)c(O)c2ncccc12` was tested, and the growth was 33.2%. In the case of `C=C(C)[C@@H]1CC[C@]2(C(=O)O)CC[C@]3(C)[C@H](CC[C@@H]4[C@@]5(C)C/C(=C/c6cccc(I)c6)C(=O)C(C)(C)[C@@H]5CC[C@]43C)[C@@H]12`, the growth is reported as 7.47% (active). `CN(C)c1ccc(C(C#N)(c2ccccc2)c2ccc(N(C)C)cc2)cc1` was tested, and the growth was 61.9%. Compound `COc1ccc(C2C(c3nn[nH]n3)=C(N)Oc3c2ccc2ccccc32)cc1` (stereo not given) has a growth of 31.9%. `CCOC(=O)Cn1c(C)c(/C=N/NC(=O)c2cc3c(ccc4ccccc43)o2)c2ccccc21` was tested, and the growth was 0.68% (active). `COc1cc(C)cc2oc3oc(=O)c(-c4csc(-c5cc6ccccc6oc5=O)n4)cc3c(=O)c12` showed a growth of 115%. `O=C(Nc1ccc(Br)cc1F)c1cc(Br)ccc1O` was tested, and the growth was -23.7% (active). `S=C(NCc1ccccc1)N1CCC(CCCC2CCN(C(=S)NCc3ccccc3)CC2)CC1` was tested, and the growth was 89.7%. `CC(Br)C(Br)c1cc2c(cc1Br)OCO2` (stereo not given) was tested, and the growth was 97%. In the case of `CC(C)=CCc1cc(O)cc2c1OC(C=C(C)C)C1=C2C(=O)C2=C(NCCS2(=O)=O)C1=O` (stereo not given), the growth is reported as -35.7% (active). In the case of `COc1cc(CCn2nnc3c(NCCCCO)ncnc32)cc(OC)c1`, the growth is reported as 133%. For `N#CC1=C(N)Oc2ccc3ccccc3c2C1c1ccc([N+](=O)[O-])cc1` (stereo not given), the growth was 39.8%. Compound `Cc1ccccc1OCC(O)COc1ccccc1C` has a growth of 128%. `Cc1cccnc1NC1OC(=O)c2ccccc21` (stereo not given) showed a growth of 100%. With `Cc1cc(=O)c2c(C)ccc(C)c2[nH]1` the growth was 96.7%. With `CC(C)(C)CC(C)(C)n1nnnc1C(NC12CC3CC(CC(C3)C1)C2)c1ccccc1` (stereo not given) the growth was 99.3%. In the case of `C=C1C(=O)O[C@H]2[C@H]1CC/C(COC(=O)NCCc1c[nH]c3ccccc13)=C\CC[C@@]1(C)O[C@@H]21`, the growth is reported as -46.2% (active). With `Cc1nc(Nc2ccc(NC(=S)Nc3ccccc3)cc2)nc2nc(Nc3ccc(S(=O)(=O)O)cc3)[nH]c(=O)c12` the growth was 132%. Compound `O=C(/C=C/c1ccc2c(c1)OCO2)c1c(O)c2ccccc2oc1=O` has a growth of 77.8%. In the case of `Cn1ncc2c(Nc3ccccc3Cl)nc(Cl)nc21`, the growth is reported as 96.1%. With `CC(C)(C)OC(=O)c1ccc(NCc2cc(O)ccc2O)cc1` the growth was -39.3% (active). `COc1ccc(C(=O)c2sc3nc4c(c(C(F)(F)F)c3c2N)CN(C(C)=O)CC4)cc1OC` showed a growth of 98.7%. For `COC(=O)/C=C1/SC(=Nc2ccc([N+](=O)[O-])cc2)N(CCc2c[nH]c3ccc(O)cc23)C1=O`, the growth was 32.2%. For `COc1ccc2c(c1)c(-c1nc(-c3c[nH]c4ncccc34)cs1)cn2CCCN1CCOCC1`, the growth was 17.4%.
